Experimental data from PubChem BioAssay (NCI).
This is part of a sample that, as a whole, favours compounds with a hit. Of some 83,000 tested, about 20% had one in any assay.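 For each line, cells grew in 96-well plates with the test compound present at a single concentration for 48 hours.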 Values without a mark were called inactive. Active and inactive are the calls of the source. Rule for the calls: active = growth percent below 10; inactive = the rest.

Tested on: NCI-H522 lung
Assay: NCI-60 one-dose screen, 48 h (100 = growth as untreated, 0 = no growth, -100 = all killed)
Conditions: 10 µM unless noted

Row | Structure (SMILES) | growth
1 | CC1(C)CC[C@]2(C(=O)O)CC[C@]3(C)C(=CCC4[C@@]5(C)C[C@@H](O)[C@@H]6OC(c7ccccc7O)OC[C@@]6(C)C5CC[C@]43C)C2C1 (stereo partly drawn) | 53.6%
2 | CN(c1ccc(Br)cc1)S(=O)(=O)c1ccc(-c2cnc(C3CC3)o2)cc1 | 16.8%
3 | CN1CCN(c2nc(-c3csc(-c4ccncc4)n3)cc3ccccc23)CC1 | 55.7%
4 | O=C(O)c1ccc(-n2cc(CNc3ccc(F)cc3)c(-c3ccc(C(F)(F)F)cc3)n2)cc1 | 93.8%
5 | CSc1nccc(-c2c(-c3ccc(F)c(OCc4ccc(F)cc4)c3)nc3sccn23)n1 | 66.7%
6 | O=C(COc1ccc(C2SCC(=O)N2c2ccccc2)cc1)c1ccccc1 (stereo not drawn) | 80.6%
7 | O=C(O)CNS(=O)(=O)c1ccc(Oc2ccc(S(=O)(=O)NCC(=O)O)cc2)cc1 | 94.7%
8 | Cn1nc(Nc2ccccc2)c(C(=O)NN)c1N | 96.9%
9 | COc1cc(/C=N/n2cnc3oc(-c4ccccc4)cc3c2=N)cc(CN2CCN(C)CC2)c1O | 96.9%
10 | CC(C)SC1=NC(=C(C(=N1)NC2=ClC=CC=C2)C#N)C3=CC=CC=C3 | 84.5%
11 | NS(=O)(=O)c1ccc(Nc2nc(N/N=C/c3ccc(F)cc3)nc(Nc3ccccc3)n2)cc1 | 15.5%
12 | C#C[C@]1(O)CC[C@H]2[C@@H]3CC=C4c5sc(Nc6cccc(C)n6)nc5CC[C@]4(C)[C@H]3CC[C@@]21C | 44.7%
13 | CNC(=O)c1cc(Oc2ccc3nc(NC(=O)c4cc(C)cc(C)c4)sc3c2)ccn1 | 84.2%
14 | C=C(C)[C@@H]1CC[C@]2(COS(C)(=O)=O)CC[C@]3(C)[C@H](CC[C@@H]4[C@@]5(C)CCCNC(C)(C)[C@@H]5CC[C@]43C)[C@@H]12 | 85.4%
15 | CC(C)=CCc1c2c(c(O)c3c1O[C@]14C(=C[C@@H]5C[C@H]1C(C)(C)O[C@@]4(C/C=C(/C)C(=O)O)C5=O)C3=O)CC(O)C(C)(C)O2 (stereo partly drawn) | -53.9% (active)
16 | O=C(Cn1cc(CN2C(=O)c3ccc([N+](=O)[O-])cc3C2=O)nn1)Nc1ccccc1Br | 102%
17 | COc1cc(-c2nc(SCc3ccc(C)cc3)[nH]c(=O)c2C#N)ccc1OCc1ccccc1 | 95.6%
18 | CC(C)N=C(N/C(N)=N/c1nc2ccccc2s1)NC(C)C | 85.1%
19 | O=C(Nc1cc(Cl)cc(Cl)c1)Nc1ccc2oc(=O)ccc2c1 | 6.05% (active)

Row | Structure (SMILES) | growth
20 | CS(=O)(=O)c1nccc(-c2c(-c3ccc(F)c(OCc4ccccc4)c3)nc3sccn23)n1 | 74.1%
21 | COc1ccc(C2C(C#N)=C(N)Oc3c2sc2ccc(C)cc32)cc1 (stereo not drawn) | -34.3% (active)
22 | C#C[C@]1(O)CC[C@H]2[C@@H]3CC=C4c5sc(-c6ccccn6)nc5CC[C@]4(C)[C@H]3CC[C@@]21C | 91.6%
23 | COc1ccc(OC)c([C@H]2c3[nH]c4ccccc4c3C[C@H]3C(=O)N(CCCCCCC(=O)NO)CC(=O)N23)c1 | 69.2%
24 | Cc1cnc2nc(NN)[nH]n12 | 93.1%
25 | COc1ccc(-c2nc3cc(Cl)c(Cl)cc3n2CC(=O)N=Nc2c(O)[nH]c3ccc(Br)cc23)cc1 | 14%
26 | O=C(NCCCCCCNC(=O)c1c2c(nc3ccccc13)-c1cccnc1SC2)c1c2c(nc3ccccc13)-c1cccnc1SC2 | 95.7%
27 | COc1ccc(-c2ccc3c4c(cccc24)C(=O)N(N2C(=O)c4cccc5cccc(c45)C2=O)C3=O)cc1 | 97.1%
28 | COc1ccc(-c2nc3cc(Cl)c(Cl)cc3n2CC(=O)N=Nc2c(O)[nH]c3ccc(Cl)cc23)cc1 | 37.6%
29 | CCOC(=O)c1c(NCC(=O)Nc2ccc(Br)cc2)sc2c1CCCC2 | -48.8% (active)
30 | CN1C(=O)/C(=C/C=C/c2ccco2)SC1=S | 71.3%
31 | COc1ccc(-c2nnc(SCc3ccc(O)c4ncccc34)o2)cc1 | 27.2%
32 | C#CCOc1ccc(/C=N/Nc2nc(-c3cc4cc(Br)cc(Br)c4oc3=O)cs2)cc1 | 95%
33 | CS(=O)c1nccc(-c2c(-c3ccc(F)c(OCCc4ccc(F)cc4)c3)nc3sccn23)n1 (stereo not drawn) | -61.7% (active)
34 | O=C1[C@@H]2Cc3c([nH]c4ccccc34)[C@H](c3c(Cl)cccc3Cl)N2C(=O)CN1C1CCN(Cc2c(F)cccc2F)CC1 | 93%
35 | NNC(=O)c1sc2nc(-c3cnccn3)cc(-c3cccs3)c2c1N | 101%
36 | Cn1cc(-c2nnc(N)nc2-c2cn(C)c3ccc(F)cc23)c2cc(F)ccc21 | 73.2%
37 | COc1ccccc1/C=C/C=N/NC1=NC2C(S1)N(C)C(=O)N2c1ccccc1 (stereo not drawn) | 13.1%
38 | C[C@H]1[C@H](C)CC[C@]2(COC(=O)c3cccnc3)CC[C@]3(C)C(=CC[C@@H]4[C@@]5(C)CCCNC(C)(C)[C@@H]5CC[C@]43C)[C@H]12 | 82.9%
